This is part of a sample that, as a whole, favours compounds with a hit. Of some 83,000 tested, about 20% had one in any assay.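 Single-concentration screen, 48 h exposure, 96-well plates. Endpoint: percent growth. Below 10 = active.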 Values without a mark were called inactive. Activity calls are given as the source filed them.
Assays:
Test in all cases: NCI-60 one-dose screen, 48 h (100 = growth as untreated, 0 = no growth, -100 = all killed)
Details in all cases: 10 µM unless noted
NCI-H23 lung = system: NCI-H23 lung
NCI-H226 lung = system: NCI-H226 lung
NCI-H322M lung = system: NCI-H322M lung
HOP-62 NSCLC = system: HOP-62 NSCLC
NCI-H460 lung = system: NCI-H460 lung
HOP-92 NSCLC = system: HOP-92 NSCLC
NCI-H522 lung = system: NCI-H522 lung
A549/ATCC NSCLC = system: A549/ATCC NSCLC
786-0 renal = system: 786-0 renal
COLO 205 colon = system: COLO 205 colon
DU-145 prostate = system: DU-145 prostate
K-562 leukemia = system: K-562 leukemia
MALME-3M melanoma = system: MALME-3M melanoma
MDA-MB-231 breast = system: MDA-MB-231 breast
RXF 393 renal = system: RXF 393 renal
SF-268 CNS = system: SF-268 CNS
SF-295 CNS = system: SF-295 CNS
SF-539 CNS = system: SF-539 CNS
UACC-257 melanoma = system: UACC-257 melanoma
M14 melanoma = system: M14 melanoma

Structure (SMILES) | growth (NCI-H23 lung) | growth (NCI-H226 lung) [%] | growth (NCI-H322M lung) | growth (HOP-62 NSCLC) | growth (NCI-H460 lung) | growth (HOP-92 NSCLC) | growth (NCI-H522 lung) | growth (A549/ATCC NSCLC) | growth (786-0 renal) | growth (COLO 205 colon) | growth (DU-145 prostate) | growth (K-562 leukemia) | growth (MALME-3M melanoma) | growth (MDA-MB-231 breast) | growth (RXF 393 renal) | growth (SF-268 CNS) | growth (SF-295 CNS) | growth (SF-539 CNS) | growth (UACC-257 melanoma) | growth (M14 melanoma)
COc1cc(CNC(=O)/C=C/C=C/c2ccc3c(c2)OCO3)ccc1OCc1cn(-c2ccc(C)c(C)c2)nn1 | 66.8% | 47.8 | 82.3% | 92.5% | 85% | -4.29% (active) | 59.5% | 80.4% | 106% | 80.5% | 85.9% | 68.6% | 75.1% | 78.7% | 47.6% | 107% | 94.8% | 55.8% | 65% | 61.4%
N#C/C(=C\c1ccc(-c2ccc(Cl)cc2)o1)C(=O)Nc1ncc(Cc2ccc(Cl)cc2)s1 | 31.8% | 65 | 22.8% | -9.27% (active) | -38.3% (active) | 94.6% | 46.3% | -8.3% (active) | 42% | 57.2% | 19.6% | 62.2% | 5.36% (active) | 36.7% | 109% | 71.6% | 9.09% (active) | 27.1% | -28.3% (active) | 39.1%
O=C(OCc1ccc2cccc(O)c2n1)N1CCN(C(=O)c2cc3cc(F)ccc3[nH]2)CC1 | -22.8% (active) | 56.9 | 60% | -29.7% (active) | -47.6% (active) | -75.9% (active) | -63.2% (active) | -56.2% (active) | -87.1% (active) | -77.4% (active) | -83.9% (active) | 1.96% (active) | -93.2% (active) | -81.6% (active) | -93.1% (active) | -73.4% (active) | 54.7% | -98.3% (active) | -41.4% (active) | -77.7% (active)
COc1cc(NC(C)CCCNC(C)C)c2ncccc2c1OC (stereo not given) | 89.5% | 95 | 99.7% | 98.3% | 98.6% | 74.6% | 69.6% | 102% | 86.8% | 90.6% | 113% | 104% | 105% | 89% | 95% | 105% | 99.9% | 85.6% | 107% | 97%
COc1ccc2c3c([nH]c2c1)C(=O)c1nc(C)ccc1C3=O | 3.17% (active) | 66.1 | 43.4% | 46.6% | -34.9% (active) | 86% | 56% | -11.9% (active) | 79.7% | 63.2% | -73.2% (active) | 40.7% | -61.8% (active) | 49.8% | 69.9% | 69.5% | 45.8% | 54.8% | 32.7% | 19%
Cc1cccc(N2CCN(CC(O)COc3ccc(Cl)cc3)CC2)c1 (stereo not given) | 109% | 105 | 104% | 100% | 112% | 88.1% | 94.1% | 117% | 98% | 98% | 115% | 82.9% | 146% | 94.5% | 107% | 105% | 82.3% | 101% | 108% | 95.9%
O=C1c2c(c3c4ccccc4[nH]c3c3ccc4ccccc4c23)C(=O)N1CCN1CCCCC1 | 30.5% | 67.5 | 61.1% | -11.9% (active) | 4.88% (active) | 53% | 38% | 32.3% | 26% | 47% | 26.2% | -7.75% (active) | 73.9% | 75.7% | 65.7% | 39.6% | 30.4% | 46.3% | 85.4% | 30.2%
Fc1cc2c(cc1Cl)N(c1ncnc3ccc(-c4cnc5[nH]ncc5c4)cc13)CC2 | 73.3% | 49.5 | 52.1% | 54.8% | 54.7% | 34.5% | 55.9% | 44% | 65% | 79.2% | 56.2% | 77.5% | 77.3% | 52.7% | 38.5% | 57.3% | 72.9% | 68.2% | 86.3% | 85.5%
CCOC(=O)c1[nH]c(=O)c2c(C)nc(-c3ccccc3)cc2c1O | 105% | 93 | 118% | 124% | 102% | 78.5% | 92.7% | 101% | 112% | 117% | 112% | 110% | 136% | 78.8% | 112% | 106% | 110% | 106% | 106% | 104%
Cc1nc(N2CCOCC2)sc1S(N)(=O)=O | 102% | 84.5 | 94% | 94.5% | 102% | 88.2% | 92.8% | 101% | 101% | 104% | 105% | 110% | 96% | 101% | 103% | 94% | 94.1% | 98% | 97.4% | 103%
CN1CCN(c2ccc(C(=O)Nc3cccc(C#Cc4cccc5[nH]nc(N)c45)c3)cc2C(F)(F)F)CC1 | -51.9% (active) | 15.6 | -24.6% (active) | -63.7% (active) | -68.4% (active) | -11.8% (active) | -59.1% (active) | -67.2% (active) | -70.4% (active) | -72.9% (active) | -20.3% (active) | -36.9% (active) | -66.3% (active) | -72.2% (active) | -25.4% (active) | -1.07% (active) | -58.5% (active) | -82.7% (active) | -67.1% (active) | -69.5% (active)
CS(=O)(=O)C1=CN(CCO)C(=O)N2CCCN=C12 | 95.7% | 96.6 | 93.1% | 92.4% | 102% | 101% | 94.8% | 98.7% | 99.5% | 97.8% | 105% | 118% | 96.2% | 98.6% | 106% | 97.2% | 105% | 102% | 105% | 98.9%
COc1cc(CNS(=O)(=O)c2ccc(C)cc2)ccc1OCc1cn(-c2ccc(F)cc2)nn1 | 79.6% | 71.4 | 102% | 102% | 103% | 86.4% | 75.8% | 93.8% | 97.2% | 88% | 95.9% | 65.3% | 94.9% | 91% | 93.2% | 91.8% | 90.1% | 89.3% | 89.9% | 97.1%
CCSc1nc(NC)c2cc(-c3ccc(C(F)(F)F)cc3)ccc2n1 | 94.3% | 93.3 | 97.8% | 101% | 103% | 97.6% | 93.7% | 100% | 102% | 107% | 105% | 105% | 96.9% | 90.3% | 90.5% | 103% | 102% | 103% | 106% | 96.5%
COC(C(=O)[C@@H](O)[C@@H](C)O)[C@@H]1Cc2cc3cc(O[C@H]4C[C@@H](O[C@H]5C[C@@H](O)[C@H](O)C(C)O5)[C@H](O)C(C)O4)cc(O)c3c(O)c2C(=O)[C@H]1O[C@H]1C[C@@H](O[C@H]2C[C@@H](O[C@H]3C[C@@H](OC)[C@H](O)C(C)O3)[C@@H](O)C(C)O2)[C@H](O)C(C)O1 (stereo not given in full) | 47.4% | 38.8 | 50.2% | 18.8% | 18.7% | 64.2% | 15.5% | 19.2% | 50.7% | 31.2% | 53.5% | 38.6% | 25.8% | 43.2% | 27.6% | 49.9% | 30.7% | 38.1% | 19.9% | 57.2%

Reference: PubChem BioAssay (NCI)
